Assay outcomes: PubChem, National Center for Advancing Translational Sciences (NCATS)
IMPase Li cell – IMPase inhibition in cells with lithium potentiation | CHO-M1 cells, IP1 TR-FRET (IP-One), carbachol + lithium | Potency, µM (series often up to 59.4 µM), for the others: top-dose activity, negative = IMPase inhibition, usual class: inhibitors | 0.35% of 210,000 active | AID 1457;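 further: IP1 builds up when IMPase is blocked and the TR-FRET signal falls; potency means the concentration at half of the fitted maximal effect; plate controls were basal vehicle for no effect and high inhibitor control for full effect; nearly all actives have a fitted effect of over 50% in size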
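CHO-M1, 2000 cells/well, 16–30 h culture; cpd + low Li+, 30 min 37C; lysis with d2-IP1/Eu-anti-IP1 Ab, 10 min RT; TR-FRET 665/620 ratio and 620 channel; AC50 via Hill.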
IMPase cell inh – cell-permeable inhibitors of inositol monophosphatase (IMPase). CHO-M1 cells, IP1 accumulation, HTRF TR-FRET ratio. inhibition (IP1 accumulation), % at 46.1 µM. 120,000 tested, under 10 active; active means well fitted curve in the direction sought with a large enough effect in the signal ratio, not every such curve was filed as active; inconclusive means small, poorly fitted or top-dose-only effect, or a change in a side signal; inactive means no such curve, though single readings can be large or run the other way; the % refers to the signal ratio;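 further: cells stimulated with carbachol in lithium chloride buffer; plate controls were DMSO basal wells for no effect and reference inhibitor wells for full effect; higher means more IMPase inhibition seen as more IP1 and lower FRET ratio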
Target sequence (P97697 whole entry, looked up): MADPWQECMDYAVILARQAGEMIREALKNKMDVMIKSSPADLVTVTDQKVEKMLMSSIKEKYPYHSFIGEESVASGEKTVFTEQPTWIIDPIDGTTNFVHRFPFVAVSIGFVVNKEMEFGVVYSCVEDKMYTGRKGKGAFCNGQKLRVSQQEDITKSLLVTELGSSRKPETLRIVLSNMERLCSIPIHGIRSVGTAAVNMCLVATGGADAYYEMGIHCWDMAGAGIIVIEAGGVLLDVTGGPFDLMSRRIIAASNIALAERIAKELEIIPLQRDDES
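Carbachol-driven Gq signalling in CHO-M1 cells (2000/well) generates IP1. Compounds that block IMPase raise IP1 and so reduce the FRET signal from Eu-anti-IP1 and d2-IP1 after a 10 min room-temperature lysis.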
HTT ATP protect – Huntington cell model cytoprotection by ATP luminescence; PC12 HTT-Q103 induced, cytoprotection, ATP luminescence, 40 h; Potency, µM (series often up to 56.4 µM), without a hit: cytoprotection (ATP increase), hits mostly activators; 0.14% of 230,000 active; further: potency means the concentration at half of the fitted maximal effect; % of control where 0% means no effect; nearly all actives have a fitted effect of over 45% in size
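PC12 cells stably carrying ecdysone-inducible Htt exon 1 (Q103)–GFP were induced with 100 nM tebufenozide (final) alongside library compounds in a dose series. Cytoprotection was scored as retained ATP by ATPlite luminescence.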
ALDH1A1 block – blocks purified human ALDH1A1 activity; AID 1030; P00352; 7.3% of 220,000 active; Purified ALDH1A1, NADH fluorescence, propionaldehyde substrate; Potency, µM (top dose mostly 75.3 µM), for inactives: at the highest dose activity, negative = inhibition, hits mostly inhibitors; active means well fitted inhibition curve with a large enough effect, not every such curve was filed as active; inconclusive means small, poorly fitted or top-dose-only effect, or another doubt; inactive means no such curve, though single readings can be large or run the other way;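 further: potency means the concentration at half of the fitted maximal effect; plate controls were no enzyme wells and a reference inhibitor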
HPGD block – blocks human HPGD enzyme activity. 4.3% of 150,000 active. Potency, µM, without a hit: at the top dose activity change, negative = inhibition, hits mostly inhibitors. purified HPGD, NADH fluorescence kinetic, PGE2 substrate. P15428. AID 894; active means well fitted inhibition curve with a large enough effect, not every such curve was filed as active; inconclusive means small, poorly fitted or top-dose-only effect, or another doubt; inactive means no such curve, though single readings can be large or run the other way; further: potency means the concentration at half of the fitted maximal effect; on the % scale 0 is the no-effect control and ±100 the full control effect
Target sequence (P15428 whole entry, looked up): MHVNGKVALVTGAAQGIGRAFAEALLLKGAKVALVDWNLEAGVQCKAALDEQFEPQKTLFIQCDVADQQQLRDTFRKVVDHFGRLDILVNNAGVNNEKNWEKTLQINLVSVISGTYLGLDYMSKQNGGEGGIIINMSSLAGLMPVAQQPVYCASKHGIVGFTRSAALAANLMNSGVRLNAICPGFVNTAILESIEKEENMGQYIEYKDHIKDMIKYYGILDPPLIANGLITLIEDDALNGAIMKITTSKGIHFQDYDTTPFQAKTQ
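NADH formation kinetics: reaction with 30 uM PGE2 and 1 mM NAD+ (final), 20 nM enzyme, Tris-HCl pH 8 with Tween 20, after 15 min compound preincubation at room temperature. Fluorescence change, last versus first of five reads.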
HttQ103 aggreg – reduces HttQ103-GFP aggregates in PC12 cells; PC12 HttQ103-GFP aggregates, Acumen cytometry, 40 h; Potency, µM (titrated, usually from 46.1 µM), for the others: at the top dose activity change, negative = inhibition, actives largely listed as inhibitors; 1.1% of 220,000 active; further: potency means the concentration at half of the fitted maximal effect; on the % scale 0 is the no-effect control and ±100 the full control effect; nearly all actives have a fitted effect of over 60% in size
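Using laser scanning cytometry, GFP-positive aggregates were counted after lysis of PC12 cells induced with 100 nM tebufenozide to express HTT exon 1 Q103–GFP. Compounds were tested in titration.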
The depositor's hits bear a star; u = inconclusive; x = not tested or not shown; ! = a repeat was not active; [ ] = another dose, or the depositor's remark. Rows were chosen to be rich in hits. Some 9.4% of all compounds tested hit in one or more screens of this group. Unless noted, the call rests on the fitted dose curve; in most records, active means well fitted curve in the direction sought with a large enough effect; inconclusive means small, poorly fitted or top-dose-only effect, or another doubt; inactive means no such curve, though single readings can be large; an effect the other way counts as inactive or inconclusive.

SMILES	IMPase Li cell	IMPase cell inh	HTT ATP protect	ALDH1A1 block	HPGD block	HttQ103 aggreg
COc1ccc(OCC(=O)Nc2ccc(-c3nc4cc(C)cc(C)c4o3)cc2)cc1	x	-5.0	x	x	x	x
COc1ccc(C2=NOC(C(=O)NCc3ccc(F)cc3)C2)cc1OC (stereo not drawn)	21.1%[38.3 µM]	1.4	-54.5%[10 µM]	6.3%	-7.7%	u
CC(C)NC(=O)N1CC[C@@]2(CCCN(S(=O)(=O)c3ccccc3)C2)C1	-5.4%	x	-5.0%	16.0%	-1.6%	x
COc1cccc2c3c(c(C)nc12)CC(CO)O3 (stereo not drawn)	2.1%	x	-21.5%	u	u	x
Cc1cccc(-c2nc(CSCC(=O)N3CCN(Cc4ccc5c(c4)OCO5)CC3)c(C)o2)c1	24.9%	6.6	-0.5%[10 µM]	u	-26.8%	10µM*
COc1ccc(/C=C\C(=O)Nc2ccccc2C(=O)O)cc1OC	5.6%	-7.6	-63.6%	u	u	x
CN1CCN(C(=O)c2sc(=S)n(-c3ccccc3)c2N)CC1	-7.9%[38.3 µM]	-4.0	1.4%[10 µM]	3.16µM*	7.94µM*	u
O=C(C1CCCN(S(=O)(=O)c2ccc(F)cc2)C1)N1CCCC1 (stereo not drawn)	10.3%[38.3 µM]	13.9	-38.3%	1.6%	2.1%	-2.3%
O=C(CCl)Nc1ccc(-c2ccccc2)cc1	23.4%	x	-6.6%	0.251µM*	x	17.8µM*
O=C1C=CC(=O)N1c1ccc(OC(F)F)cc1	-1.2%	x	x	0.708µM*	7.08µM*	u
CCOC(=O)c1c(Nc2ccc(OCC)cc2)nnc(-c2ccccc2)c1-c1ccccc1	x	12.0	x	x	x	x
Cc1ccc(NC(=O)CSC(N)=O)cc1Cl	1.7%[38.3 µM]	-3.2	11.5%	3.55µM*	-13.1%	5.6%
OC[C@@H](O)CN1CCN(c2ccccc2)CC1	8.2%	-3.9[20.6 µM]	-4.0%[40.3 µM]	4.7%[20.9 µM]	-7.5%	x
O=C(COc1ccc([N+](=O)[O-])cc1)NC(C(=O)O)C(O)c1cccc([N+](=O)[O-])c1 (stereo not drawn)	5.4%	x	18.6%[10 µM]	u	x	19.6%[9.22 µM]
COc1ccc(C)cc1NC(=O)C(=O)NCc1ccncc1	x	0.7	-10.6%	17.8µM*	x	-8.6%
Cc1noc(C)c1-c1ccc2ncnc(N3CCC(C(=O)O)CC3)c2c1	-5.1%	x	-18.9%	u	x	x
CCCCC(=O)c1c(O)c2ccccc2oc1=O	-17.3%[38.3 µM]	4.6	-11.3%	-4.8%	-15.9%	u
COC(=O)c1ccc2c(=O)n(CCCCCC(=O)O)c(=S)[nH]c2c1	-4.0%	x	x	14.1µM*	u	u
O=C(CCl)Nc1ccc(N2CCCCCC2)cc1	10.5%	x	x	2.24µM*	x	x
CC(C)(C)c1ccc(C(O)CCCN2CCC(C(O)(c3ccccc3)c3ccccc3)CC2)cc1 (stereo not drawn)	17.0%	0.5	-99.2%	-0.1%	-0.8%	22.4µM*
CCOCC(=O)O	-1.2%	x	-15.4%	8.9%	-3.5%	x
CSCSC1=C(C#N)C(c2ccccc2Cl)C(C(C)=O)=C(C)N1 (stereo not drawn)	5.7%[38.3 µM]	7.4	2.9%	25.1µM*	u	-26.2%
CCC(C(=O)O)C1OC(C(C)C(O)C(C)C(=O)C(CC)C2OC3(C=CC(O)C4(CCC(C)(C5CCC(O)(CC)C(C)O5)O4)O3)C(C)CC2C)C(C)CC1C (stereo not drawn)	x	x	-95.5%	x	x	1.78µM*
O=C(NC1CC1)C1CCN(c2ncnc3c2sc2cccc(F)c23)CC1	5.8%[38.3 µM]	-1.7	-47.3%	u	15.8µM*	-8.5%
O=C1CN(CC(=O)Nc2cccc(Cl)c2Cl)c2ccccc2N1	11.0%	x	0.4%[10 µM]	3.98µM*	x	u
SMILES	IMPase Li cell	IMPase cell inh	HTT ATP protect	ALDH1A1 block	HPGD block	HttQ103 aggreg
COC(=O)[C@@]1(Cc2ccc(F)cc2)[C@H]2c3cc(C(=O)N(C)C)n(Cc4ccccc4)c3C[C@H]2CN1C(=O)c1ccccc1	17.7%	x	u	6.1%	-15.3%	u
NNC(=O)c1ccc(-c2ccccc2F)cc1	x	x	14.6%[10 µM]	1.12µM*	x	8.5%[9.22 µM]
Cc1ccccc1CNC(=O)C(C)N(c1ccccc1)S(C)(=O)=O (stereo not drawn)	x	8.8	x	x	x	x
CC(=O)NS(=O)(=O)c1ccc(NC(=O)c2ccc3c(c2)C(=O)N(CCC(C)C)C3=O)cc1	-3.9%	x	x	u	28.2µM*	3.6%
O=C(CCn1nnc(-c2cccs2)n1)N1CCc2ccccc2C1	47.7%[38.3 µM]	4.7	-6.3%[10 µM]	28.2µM*	15.8µM*	5.3%
O=C(NCc1ccccc1)C1=C[C@@H](c2coc3ccccc3c2=O)C[C@@H](OCc2ccc(CO)cc2)O1	2.3%	x	-5.6%[10 µM]	7.94µM*	x	30.6%[9.22 µM]
Cc1ccc(NC(=O)NCCN2C(=O)C3C4C=CC(C4)C3C2=O)cc1 (stereo not drawn)	-1.7%[38.3 µM]	-0.9	-35.9%	10µM*	-17.4%	9.3%
Cc1ccc(S(=O)(=O)N(CC(=O)N2CCC(C)CC2)c2cccc(C)c2)cc1	37.5%[38.3 µM]	12.5	16.4%	11.2µM*	-8.7%	-6.3%
Cc1ccc2nc(SC(C)C(=O)N3CC(C)OC(C)C3)[nH]c2c1 (stereo not drawn)	-3.4%	x	-2.8%[10 µM]	-1.7%	x	6.8%
COCCNC(=O)c1onc(CSc2ccc(F)cc2)c1C(=O)NCCOC	x	x	18.8%[10 µM]	x	x	22.2%[9.22 µM]
Cn1c(SCn2nnc3ccccc3c2=O)nc2ccccc2c1=O	8.4%	x	23.5%[10 µM]	u	x	4.5%
O=C(c1cnccn1)N1CCC2(CC1)CCN(c1ccccc1)CC2	-2.9%	x	6.6%	-4.2%	-1.0%	x
COC(=O)C/C=C1\c2ccccc2C(OC)C1C (stereo not drawn)	x	x	-6.4%[10 µM]	-2.7%[13.5 µM]	x	x
O=C1CN(C(=O)COC(=O)CCSc2ccccc2Cl)c2ccccc2N1	29.7%[38.3 µM]	-1.9	9.1%	14.1µM*	17.8µM*	16.8%[9.22 µM]
O=C1c2ccccc2C(=O)C1c1ccc2ccccc2n1	8.9%[38.3 µM]	4.1	-82.1%	25.1µM*!	-3.9%	-9.4%
Cc1c(C(=O)N2CCCCC2)nnn1-c1nonc1N	18.0%[38.3 µM]	2.9	11.6%	7.94µM*	15.8µM*	12.6%
COc1ccc(CCNC(=O)COC(=O)C23CC4CC(CC(C4)C2)C3)cc1	-1.7%	3.3	0.3%[10 µM]	22.4µM*	-3.2%	-12.1%
CN(C)C[C@H]1CCC2=C(C1=O)C(c1ccc(Cl)c(Cl)c1)C1=C(CC[C@H](CN(C)C)C1=O)O2	14.6%	x	13.2%[10 µM]	-9.9%[13.5 µM]	-15.3%	x
CO[C@H]1COC(=O)[C@H](C)COC(=O)C/C=C\[C@@H](C)[C@H](OC)COC(=O)C/C=C\[C@@H]1C	x	x	-14.4%[10 µM]	3.3%[13.5 µM]	x	x
Cc1cc(C)cc(NC(=O)CSc2ccc(-c3ccco3)nn2)c1	12.7%	4.7	1.8%[10 µM]	7.08µM*	u	-7.9%
O=c1ccn([C@H]2O[C@H](CO)[C@@H](O)[C@@H]2O)c(=O)[nH]1	x	x	-15.8%	x	x	x
O=c1cc(CSc2nnc(Nc3ccccc3F)s2)nc2sccn12	8.3%	x	-97.3%	-10.4%	x	-25.8%
COc1cccc(-c2nnc(NC(=O)c3ccc(S(=O)(=O)N4CC(C)OC(C)C4)cc3)o2)c1 (stereo not drawn)	5.1%[38.3 µM]	-3.2	-32.5%[10 µM]	8.4%	-22.9%	3.98µM*
